Drawing on PubChem BioAssay AID720553 (National Center for Advancing Translational Sciences (NCATS), 2013), this text covers activity change for 56 compounds.

The whole screen tested about 340,000 compounds, of which about 3,300 (0.97%) were called active. Only a selection was taken, and actives are over-represented in it overall. Values without a mark were called inactive.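 The calls were made as follows: active = maximum activity change below -70%; inconclusive = maximum activity change from -70% to -50%; inactive = maximum activity change above -50%.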
% is scaled to controls: 0 for no effect and ±100 for the full control effect.

The test has as its system Potassium voltage-gated channel subfamily H member 2, brain isoform KCNH2 3.1 (human). The test can be described thus: qHTS for Inhibitors of KCHN2 3.1: Mutant qHTS. As to conditions: U2OS KCNH2 3.1, thallium flux FluxOr; stronger effect = lower value. The essentials:
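Virally transduced U2OS (3.1 isoform, 4 h infection in dark at RT) → overnight 37 C → FluxOr + Red40 in HBSS/HEPES, 45 min → stimulation buffer, 2 min kinetic read → rate constant vs DMSO controls.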
For orientation: Quantitative high-throughput screening tests each substance at several concentrations.
As to `CC(C)(C)c1ccc(C(=O)NCc2nnc(SCC(=O)N3CCCc4ccccc43)n2-c2ccccc2)cc1`, the activity change is -6.73%.
For the compound `CCc1cccc(CC)c1N1C(=O)CC(Sc2ccccc2N)C1=O` (stereo unspecified), the activity change was -2.21%.
In the case of `CC(C)(C)OC(=O)CNC(=O)c1[nH]cnc1C(=O)N[C@@H](Cc1ccccc1)C(=O)OCc1ccccc1` it was -2.87%; in that of `CN1OC[C@@H]2CN[C@H](c3ccc(-c4ccccc4)cc3)C[C@@H]21`, -8.66%; in that of `Cc1noc(/C=C/c2ccco2)c1S(=O)(=O)N1CCC(C(=O)Nc2ccc(Cl)cn2)CC1`, -73.5% (active).
In the case of `Cc1ccc(NC(=O)CN(C)C(=O)c2cccc(S(=O)(=O)N3CCCC3)c2)cc1` it was 4.37%; in that of `CCCCN(CCCC)C(=O)CCS(=O)(=O)c1ccc2c(c1)n(C)c(=O)c(=O)n2C`, -1.58%.
To `CCOc1ccc(CC(=O)NC2CCN(Cc3ccccc3)CC2)cc1` belongs 19.9%; to `Cc1ccc(-n2c(SCC(=O)NCCC3=CCCCC3)nc3n[nH]c(C)c3c2=N)cc1Cl`, -4.71%.
Consider `COc1ccc([C@H]2CC(=O)C=C(c3ccc(CO)cc3)C2)cc1`, for which the activity change was 22.6%.
In the case of `O=C(CN1CCN(c2ccccc2)CC1)Nc1ccc(F)cc1` it was 0.316%; in that of `CNc1nc(Nc2ccc(C)c(Cl)c2)nc(N)c1[N+](=O)[O-]`, 6.15%; in that of `CC(C)(C)C(=O)CN1C2=NCCN2c2ccccc21`, 7.56%.
To `COc1ccc(Cn2nnc3c(=O)[nH]c(C4CCN(C(=O)c5ccccc5Cl)CC4)nc32)cc1` belongs -29.8%; to `O=C(c1ccc(Cl)c([N+](=O)[O-])c1)N1CCN(c2ccccc2)CC1`, 9.67%.
To `CCCCN(C(C)=O)c1ccc2c(c1)C1CC2CCN1Cc1ccccc1` (stereo unspecified) belongs 0.966%; to `CCCNC(=O)c1ccc(N2CCC3(CC2)CC(c2ccc(Cl)cc2)=NO3)c([N+](=O)[O-])c1`, -83.7% (active); to `COCCCn1c(=O)/c(=C/c2ccccc2OC(C)C)s/c1=C(\C#N)C(=O)Nc1ccc(C(=O)O)cc1`, 1.1%.
For `Cc1cc(=O)c2ccc(NC(=O)c3ccccc3)cc2[nH]1`, the activity change was 3.07%.
To `C=CCOc1ccccc1CNn1c(C)n[nH]c1=S` belongs 3.24%.
On to `CCN(CC)C(=O)C(C)N1c2cccc3cccc(c23)S1(=O)=O` (stereo unspecified), for which the activity change was -7.96%.
With `COc1cccc(CNCCc2c[nH]c3ccccc23)c1OCc1ccccc1F`, the activity change was -1.51%.
As for `Cc1cc(S(=O)(=O)NC2CCCC2)ccc1-n1cnnn1`, the activity change was -70.6% (active).
In the case of `C[C@@H]1CN([C@H](C)CO)C(=O)c2cc(-c3ccc(F)cc3)cnc2O[C@H]1CN(C)C(=O)c1ccc(F)cc1` it was -4.52%.
Turning to `CCCCC(=O)Nc1ccc(C(=O)NCCCn2ccnc2)cc1`, the activity change is 4.23%.
In the case of `COc1ccc(S(=O)(=O)N2CCCCC2)cc1NC(=O)COc1ccccc1` it was -11.6%; in that of `Cc1cccc(N2C(=O)N3[C@H](c4ccc(F)cc4)[C@@H]4C(=O)N(C5CCCCC5)C(=O)[C@@H]4[C@]3(Cc3ccccc3)C2=O)c1`, -81.5% (active); in that of `COC(=O)c1ccc(CN2CCN(CCCc3ccccc3)C(CCO)C2)cc1` (stereo unspecified), -48.5%.
Turning to `Cc1cc(N/N=C/c2ccccc2F)c2ccccc2n1`, the activity change is -142% (active).
In the case of `COc1cc(C(=O)NC2CCN(Cc3ccccc3)CC2)cc(Cl)c1OC(C)C`, the activity change is -16.6%.
In the case of `O=C(COC(=O)c1ccc(S(=O)(=O)N2CCCCCC2)cc1)Nc1ccccc1C(F)(F)F` it was -2.65%; in that of `O=C(CN1CCCCC1)Nc1ccccc1C(=O)NC1CC1`, -2.8%; in that of `CC(C)CC1C(=O)N(Cc2cn(Cc3ccco3)nn2)CCS(=O)(=O)N1Cc1ccc(-c2ccc(Cl)c(Cl)c2)cc1` (stereo unspecified), -7.55%.
Consider `Cc1ccc(C(c2nnnn2CS(=O)(=O)c2ccc(C)cc2)N2CCC(C)CC2)cc1` (stereo unspecified), for which the activity change was -72.8% (active).
In the case of `O=C(Nc1ccc(N2CCOCC2)c(Cl)c1)c1ccc(S(=O)(=O)N2CCOCC2)cc1`, the activity change was -3.05%.
With `COc1ccc(CCNC(=O)COC(=O)Cc2ccccc2F)cc1`, the activity change was 8.82%.
In the case of `Cc1ccc(-n2c(SCC(=O)Nc3ccc4c(c3)OCO4)nnc2-c2ccoc2C)cc1` it was -79.7% (active).
In the case of `Cc1ccc(C(=O)N/C(=C\c2ccc(F)cc2)C(=O)NCCN2CCOCC2)cc1` it was -89.5% (active); in that of `Cc1ccc(CN2CCC(n3nccc3NC(=O)CCCc3ccccc3)CC2)o1`, 3.89%; in that of `O=C(c1ncn2c1c(=O)[nH]c1ccccc12)N1CCc2ccccc2C1`, -7.26%.
To `CSc1ncccc1C(=O)N1CCCC(Nc2ccc(F)c(F)c2)C1` (stereo unspecified) belongs -0.997%; to `CC(C)c1ccc(-c2noc(C3CCCN(S(C)(=O)=O)C3)n2)cc1` (stereo unspecified), -21.4%.
On to `O=S(=O)(NC1CCCC1)c1ccc(-n2cnnn2)cc1`, for which the activity change is 5.4%.
To `CCCCNC(=O)CSc1nc2n[nH]c(C)c2c(=N)n1-c1cccc(Cl)c1C` belongs -75.1% (active); to `COc1ccc(/C=C2\SC(=S)N(CCC(=O)N3CCOCC3)C2=O)cc1OC`, -2.83%; to `Cc1ccc(NC(=S)N/N=C2/CCCc3c(C)cc(C)cc32)cc1`, -3.22%.
In the case of `CC(=O)Nc1ccc(C=Cc2ccc([N+](=O)[O-])cc2)cc1` it was -16.2%.
On to `CCN1C(=O)[C@H]2[C@@H](c3ccc(C(F)(F)F)cc3)N[C@]3(CCCN(Cc4ccc(Br)cc4)C3=O)[C@H]2C1=O`, for which the activity change is -2.79%.
For the compound `O=C(NCCN1CCOCC1)/C(=C/c1ccc(F)cc1)NC(=O)c1ccccc1`, the activity change is -9.2%.
As to `O=C(COc1ccc([N+](=O)[O-])cc1Cl)Nc1ccc2[nH]c(=O)[nH]c2c1`, the activity change was -113% (active).
Turning to `COc1cccc(CC2(CO)CCCN(CC3=Cc4cc(OC)ccc4OC3)C2)c1` (stereo unspecified), the activity change is -14.2%.
To `CSc1ccc(NC(=O)N2CC(C)OC(C)C2)cc1` (stereo unspecified) belongs 8.24%.
To `Cc1ccccc1NC(=O)Cc1nc(COC(=O)C(C)(C)Oc2ccc(Cl)cc2)cs1` belongs 0.0076%; to `CN1OC[C@@H]2CN(S(=O)(=O)c3cccc(C(F)(F)F)c3)[C@H](c3ccc(-c4cc5ccccc5o4)cc3)C[C@@H]21`, -6.35%; to `O=S(=O)(c1cccs1)N1CCc2ccccc2C1`, 6.27%.
For the compound `CCOC(=O)N1CCN(C(=O)C2CCN(S(=O)(=O)c3cc(Cl)ccc3OCC)CC2)CC1`, the activity change was -0.753%.
